# Assay results: PubChem BioAssay (EPA / NIEHS)
# Records with an inconclusive call do not appear. Calls of active or inactive are those of the source. Rule for the calls: active = hit-call score of the fitted dose curve at least 0.9, where 1 is the maximum; inconclusive = response in the unintended direction; inactive = score below 0.9.
# Experiments:
# [1] = biological target: human Adenosine A1 Receptor (AdoRA1), ADORA1 (gene 134) (UniProt P30542); assay: NVS_GPCR_hAdoRA1: NovaScreen (NVS) G Protein-Coupled Receptor Assay for human Adenosine A1 Receptor (AdoRA1) (AID 2283254)
# Summary of the method: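 Membranes from human cortical tissue were incubated with radioligand and test chemical for 1 hour, then filtered and counted. Activity was taken as signal loss relative to DMSO, screened at 25 uM in duplicate before concentration-response follow-up.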
# [2] = biological target: human Serotonin, 5-Hydroxytryptamine Receptor 6 (5HT6), HTR6 (gene 3362) (UniProt P50406); assay: NVS_GPCR_h5HT6: NovaScreen (NVS) G Protein-Coupled Receptor Assay for human Serotonin, 5-Hydroxytryptamine Receptor 6 (5HT6) (AID 2283253)
# Summary of the method: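 Filter scintillation counting of radioligand displacement from HEK293-expressed 5HT6, 1 hour post-dose, with loss of signal relative to DMSO. Single 25 uM duplicates first, with concentration series for confirmation.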
# [3] = biological target: Beta-2 adrenergic receptor (Homo sapiens) (UniProt P07550); assay: NVS_GPCR_hAdrb2: NovaScreen (NVS) G Protein-Coupled Receptor Assay for human Adrenergic, Beta 2 Receptor (Adrb2) (AID 2283261)
# Summary of the method: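 Compounds screened in duplicate at 25 uM, then actives in concentration series. Human beta-2 receptor from CHO material, cell-free; radioligand displacement after 1 h measured by filtration and scintillation against DMSO baseline.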
# [4] = biological target: human Dopamine Receptor D4.4 (DRD4.4), DRD4 (gene 1815) (UniProt P21917); assay: NVS_GPCR_hDRD4.4: NovaScreen (NVS) G Protein-Coupled Receptor Assay for human Dopamine Receptor D4.4 (DRD4.4) (AID 2283264)
# Summary of the method: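 Filter-binding assay with a tritiated or iodinated ligand, cell-free receptor prepared from CHO, 1 hour. Loss of bound radioactivity versus DMSO; single 25 uM duplicate screen, then concentration-response for actives.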
# [5] = biological target: Muscarinic acetylcholine receptor M1 (Homo sapiens) (UniProt P11229); assay: NVS_GPCR_hM1: NovaScreen (NVS) G Protein-Coupled Receptor Assay for human Muscarinic, M1 Receptor (AID 2283270)
# Summary of the method: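 Actives from a duplicate 25 uM single-point screen were retested in concentration series. Binding measured as displacement of a radioligand from CHO-derived receptor preparation, 1 h incubation, filtration and scintillation counting, analysed as signal loss against DMSO.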
# [6] = tested on: guinea pig Muscarinic, Peripheral (Mperiperal) Receptor, Non-selective Binding, gene 100379235; assay: NVS_GPCR_gMPeripheral_NonSelective: NovaScreen (NVS) G Protein-Coupled Receptor Assay for guinea pig Muscarinic, Peripheral (Mperiperal) Receptor, Non-selective Binding (AID 2283250)
# Summary of the method: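 Screened in duplicate at 25 uM, hits retested in concentration series to 50 uM max, using bladder membrane radioligand displacement from guinea pig. Filtration and scintillation counting 1 h post-dose, fitted relative to DMSO.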
# [7] = biological target: human Serotonin, 5-Hydroxytryptamine Receptor 5A (5HT5A), HTR5A (gene 3361) (UniProt P47898); assay: NVS_GPCR_h5HT5A: NovaScreen (NVS) G Protein-Coupled Receptor Assay for human Serotonin, 5-Hydroxytryptamine Receptor 5A (5HT5A) (AID 2283251)
# Summary of the method: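 Membranes from HEK293 cells, radioligand binding read by filtration and scintillation after 1 h. Single-concentration duplicate testing at 25 uM, then concentration-response for actives; positive-direction fitting relative to DMSO.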
# [8] = biological target: human Serotonin, 5-Hydroxytryptamine Receptor 7 (5HT7), HTR7 (gene 3363) (UniProt P34969); assay: NVS_GPCR_h5HT7: NovaScreen (NVS) G Protein-Coupled Receptor Assay for human Serotonin, 5-Hydroxytryptamine Receptor 7 (5HT7) (AID 2283255);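 note: hits reduce specific radioligand binding relative to DMSO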
# Summary of the method: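 Filter-bound radioactivity counted after 1 h, with loss of specific radioligand binding fitted against DMSO. Membrane protein came from CHO cells expressing human 5HT7. Chemicals were tested first at 25 uM in duplicate, then in concentration series if active.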
# [9] = biological target: Type-1 angiotensin II receptor (Homo sapiens) (UniProt P30556); assay: NVS_GPCR_hAT1: NovaScreen (NVS) G Protein-Coupled Receptor Assay for human Angiotensin II receptor type 1 (AT1) (AID 2283263)
# Summary of the method: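 Hits from a 25 uM duplicate screen (threshold e.g. 30% inhibition) were run in concentration-response with 50 uM top concentration. Displacement of specific radioligand from KAN-TS membrane preparations measured after 3 h by filter scintillation, DMSO as baseline.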
# [10] = biological target: human Dopamine Receptor D2 (DRD2), DRD2 (gene 1813) (UniProt P14416); assay: NVS_GPCR_hDRD2s: NovaScreen (NVS) G Protein-Coupled Receptor Assay for human Dopamine Receptor D2 (DRD2) (AID 2283266)
# Summary of the method: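 Test compound (25 uM, duplicate in the primary screen; concentration series at follow-up) competed with radioligand for human DRD2 in CHO-derived membrane protein. Filter-based scintillation counting was done 1.5 hours after dosing, with loss of signal analysed against DMSO.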
# [11] = biological target: D(1A) dopamine receptor (Homo sapiens) (UniProt P21728); assay: NVS_GPCR_hDRD1: NovaScreen (NVS) G Protein-Coupled Receptor Assay for human Dopamine Receptor D1 (DRD1) (AID 2283269)
# Summary of the method: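 Cell-free radioligand binding to human DRD1 from HEK293 membranes, read 1 h after dosing by filter-based scintillation counting. Loss of signal versus DMSO baseline marks displacement. Primary screen at 25 uM single concentration in duplicate; actives followed up in concentration series.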
# [12] = biological target: guinea pig Opioid, Kappa 1 Receptor (OpiateK), OPRK1 (gene 100135587) (UniProt P41144); assay: NVS_GPCR_gOpiateK: NovaScreen (NVS) G Protein-Coupled Receptor Assay for guinea pig Opioid, Kappa 1 Receptor (OpiateK) (AID 2283252);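 note: radioligand displacement from kappa opioid receptor in guinea pig cerebellar membranes; active means reduced radioligand binding relative to DMSO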
# Summary of the method: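 Radioligand competition binding using guinea pig cerebellum membrane fraction; 2 h exposure; filter radiodetection. Single concentration 25 uM (duplicate), follow-up concentration-response for actives.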
# [13] = biological target: human Adrenergic, Alpha 2A Receptor (Adra2A), ADRA2A (gene 150) (UniProt P08913); assay: NVS_GPCR_hAdra2A: NovaScreen (NVS) G Protein-Coupled Receptor Assay for human Adrenergic, Alpha 2A Receptor (Adra2A) (AID 2283257)
# Summary of the method: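 Displacement of a specific radioligand from HT29 membrane protein was counted by filter scintillation after 1 h. Compounds were screened in duplicate at 25 uM, and actives were retested in concentration series. Fitting was positive-direction against DMSO.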
# [14] = biological target: Muscarinic acetylcholine receptor M3 (Homo sapiens) (UniProt P20309); assay: NVS_GPCR_hM3: NovaScreen (NVS) G Protein-Coupled Receptor Assay for human Muscarinic, M3 Receptor (AID 2283272)
# Summary of the method: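 Radioligand displacement binding on human M3 receptor in CHO-derived membranes, 1 h incubation, filter-based scintillation counting. Primary screen in duplicate at 25 uM; actives followed up in concentration series; loss of signal versus DMSO.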
# [15] = biological target: human Adenosine A2a Receptor (AdoRA2a), ADORA2A (gene 135) (UniProt P29274); assay: NVS_GPCR_hAdoRA2a: NovaScreen (NVS) G Protein-Coupled Receptor Assay for human Adenosine A2a Receptor (AdoRA2a) (AID 2283256)
# Summary of the method: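 Compounds screened in duplicate at 25 uM, with actives followed up in concentration series, for displacement of a radioligand from HEK293-derived receptor protein. Bound counts read by filter scintillation at 1.5 hours, DMSO as baseline.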
# [16] = biological target: human Histamine 1 Receptor (H1), HRH1 (gene 3269) (UniProt P35367); assay: NVS_GPCR_hH1: NovaScreen (NVS) G Protein-Coupled Receptor Assay for human Histamine 1 Receptor (H1) (AID 2283268)
# Summary of the method: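 Filter-based scintillation detection of radioligand binding to human H1, 1 h incubation; chemicals screened in duplicate at 25 uM, then concentration-response; signal loss relative to DMSO taken as activity.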
# [17] = biological target: human Adrenergic, Beta 3 Receptor (Adrb3), ADRB3 (gene 155) (UniProt P13945); assay: NVS_GPCR_hAdrb3: NovaScreen (NVS) G Protein-Coupled Receptor Assay for human Adrenergic, Beta 3 Receptor (Adrb3) (AID 2283262)
# Summary of the method: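 A cell-free filter binding assay read by scintillation counting, with displacement of a specific radioligand measured after 1 hour. The receptor source was SK-N-MC extracts (cells pretreated with isoproterenol and 8-bromo-cAMP). Compounds were first tested at 25 uM in duplicate and then in concentration series.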
# [18] = biological target: human Adrenergic, Beta 1 Receptor (Adrb1), ADRB1 (gene 153) (UniProt P08588); assay: NVS_GPCR_hAdrb1: NovaScreen (NVS) G Protein-Coupled Receptor Assay for human Adrenergic, Beta 1 Receptor (Adrb1) (AID 2283258)
# Summary of the method: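 Membranes/protein extracted from human neuroepithelioma cells, radioligand competition binding read by filtration and scintillation 2 h post-dose. Single 25 uM duplicate screen, then concentration-response follow-up; DMSO as negative control.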
# [19] = biological target: human Adrenergic, Alpha 2c Receptor (Adra2C), ADRA2C (gene 152) (UniProt P18825); assay: NVS_GPCR_hAdra2C: NovaScreen (NVS) G Protein-Coupled Receptor Assay for human Adrenergic, Alpha 2c Receptor (Adra2C) (AID 2283259)
# Summary of the method: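 Screened first in duplicate at 25 uM, with actives then run as concentration series. Membranes from Sf9 cells were exposed for 1 h, and displacement of radioligand was counted after filtration, using DMSO as baseline.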
# Sequence of human Serotonin, 5-Hydroxytryptamine Receptor 7 (5HT7), HTR7 (gene 3363) (P34969 whole entry, looked up): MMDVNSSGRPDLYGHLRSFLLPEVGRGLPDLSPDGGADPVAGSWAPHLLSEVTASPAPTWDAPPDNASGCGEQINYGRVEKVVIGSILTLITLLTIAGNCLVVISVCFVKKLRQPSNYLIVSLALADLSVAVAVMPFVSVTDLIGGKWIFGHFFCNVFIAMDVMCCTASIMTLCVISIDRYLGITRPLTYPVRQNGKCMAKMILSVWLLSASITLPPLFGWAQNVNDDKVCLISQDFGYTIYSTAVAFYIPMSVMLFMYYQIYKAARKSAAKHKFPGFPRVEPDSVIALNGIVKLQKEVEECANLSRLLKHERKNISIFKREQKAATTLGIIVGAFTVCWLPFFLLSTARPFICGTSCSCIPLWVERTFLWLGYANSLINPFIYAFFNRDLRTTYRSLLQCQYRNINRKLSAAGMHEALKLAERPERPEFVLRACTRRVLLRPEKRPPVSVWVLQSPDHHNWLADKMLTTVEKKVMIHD
# Sequence of human Adenosine A2a Receptor (AdoRA2a), ADORA2A (gene 135) (P29274 whole entry, looked up): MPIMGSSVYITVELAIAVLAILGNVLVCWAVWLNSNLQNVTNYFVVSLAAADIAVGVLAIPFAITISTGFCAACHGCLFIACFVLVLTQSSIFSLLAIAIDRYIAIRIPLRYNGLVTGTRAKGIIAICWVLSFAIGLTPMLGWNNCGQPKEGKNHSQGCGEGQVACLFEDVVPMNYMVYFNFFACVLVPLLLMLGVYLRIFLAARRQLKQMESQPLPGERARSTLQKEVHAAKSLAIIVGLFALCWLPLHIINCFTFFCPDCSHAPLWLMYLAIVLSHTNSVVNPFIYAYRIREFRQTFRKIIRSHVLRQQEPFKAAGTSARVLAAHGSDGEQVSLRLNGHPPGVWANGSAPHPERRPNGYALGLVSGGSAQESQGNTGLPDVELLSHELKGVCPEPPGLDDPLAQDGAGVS
# Sequence of human Adrenergic, Beta 3 Receptor (Adrb3), ADRB3 (gene 155) (P13945 whole entry, looked up): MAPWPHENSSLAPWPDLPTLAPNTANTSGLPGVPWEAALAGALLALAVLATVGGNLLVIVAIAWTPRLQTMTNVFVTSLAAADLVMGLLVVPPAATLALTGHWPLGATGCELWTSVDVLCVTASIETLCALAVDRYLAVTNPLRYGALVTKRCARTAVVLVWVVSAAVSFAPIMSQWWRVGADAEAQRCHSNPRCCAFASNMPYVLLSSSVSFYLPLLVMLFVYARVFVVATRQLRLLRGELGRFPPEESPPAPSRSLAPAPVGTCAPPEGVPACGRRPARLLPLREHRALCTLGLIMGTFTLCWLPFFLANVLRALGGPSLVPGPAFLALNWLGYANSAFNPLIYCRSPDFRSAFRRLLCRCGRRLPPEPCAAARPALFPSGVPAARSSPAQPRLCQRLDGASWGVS
# Sequence of human Histamine 1 Receptor (H1), HRH1 (gene 3269) (P35367 whole entry, looked up): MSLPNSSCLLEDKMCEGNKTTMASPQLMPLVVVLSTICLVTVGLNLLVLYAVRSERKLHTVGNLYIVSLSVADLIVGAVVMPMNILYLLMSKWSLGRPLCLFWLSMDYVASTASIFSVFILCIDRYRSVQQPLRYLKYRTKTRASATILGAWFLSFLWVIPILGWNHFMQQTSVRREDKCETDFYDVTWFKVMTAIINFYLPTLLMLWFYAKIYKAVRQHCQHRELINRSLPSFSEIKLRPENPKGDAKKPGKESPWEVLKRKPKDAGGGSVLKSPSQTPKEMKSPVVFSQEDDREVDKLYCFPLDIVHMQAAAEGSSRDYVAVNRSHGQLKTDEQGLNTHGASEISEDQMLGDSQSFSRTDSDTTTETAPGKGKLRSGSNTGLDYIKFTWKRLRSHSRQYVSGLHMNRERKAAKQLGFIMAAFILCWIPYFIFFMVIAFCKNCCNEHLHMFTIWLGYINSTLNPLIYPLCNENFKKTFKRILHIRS
# Sequence of human Adenosine A1 Receptor (AdoRA1), ADORA1 (gene 134) (P30542 whole entry, looked up): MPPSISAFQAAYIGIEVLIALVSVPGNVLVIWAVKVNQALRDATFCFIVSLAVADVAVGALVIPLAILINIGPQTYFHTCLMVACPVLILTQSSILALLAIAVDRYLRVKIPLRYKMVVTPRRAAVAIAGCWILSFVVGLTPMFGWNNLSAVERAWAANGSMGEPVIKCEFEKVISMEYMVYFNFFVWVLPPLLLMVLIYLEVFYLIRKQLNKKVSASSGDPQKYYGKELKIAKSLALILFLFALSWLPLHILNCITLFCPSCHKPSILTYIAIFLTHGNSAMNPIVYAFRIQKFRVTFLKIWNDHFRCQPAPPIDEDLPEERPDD
# Sequence of Beta-2 adrenergic receptor (Homo sapiens) (P07550 whole entry, looked up): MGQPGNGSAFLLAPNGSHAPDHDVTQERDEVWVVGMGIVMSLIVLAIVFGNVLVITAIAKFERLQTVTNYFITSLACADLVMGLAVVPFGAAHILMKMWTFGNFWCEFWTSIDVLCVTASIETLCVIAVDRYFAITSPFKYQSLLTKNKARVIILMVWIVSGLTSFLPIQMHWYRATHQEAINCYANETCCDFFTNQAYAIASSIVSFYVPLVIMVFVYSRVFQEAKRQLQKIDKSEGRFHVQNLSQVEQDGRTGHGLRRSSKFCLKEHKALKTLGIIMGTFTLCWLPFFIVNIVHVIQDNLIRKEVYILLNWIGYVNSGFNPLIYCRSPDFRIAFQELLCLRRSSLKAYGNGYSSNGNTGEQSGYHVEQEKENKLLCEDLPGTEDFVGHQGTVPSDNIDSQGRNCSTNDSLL
# Sequence of human Serotonin, 5-Hydroxytryptamine Receptor 5A (5HT5A), HTR5A (gene 3361) (P47898 whole entry, looked up): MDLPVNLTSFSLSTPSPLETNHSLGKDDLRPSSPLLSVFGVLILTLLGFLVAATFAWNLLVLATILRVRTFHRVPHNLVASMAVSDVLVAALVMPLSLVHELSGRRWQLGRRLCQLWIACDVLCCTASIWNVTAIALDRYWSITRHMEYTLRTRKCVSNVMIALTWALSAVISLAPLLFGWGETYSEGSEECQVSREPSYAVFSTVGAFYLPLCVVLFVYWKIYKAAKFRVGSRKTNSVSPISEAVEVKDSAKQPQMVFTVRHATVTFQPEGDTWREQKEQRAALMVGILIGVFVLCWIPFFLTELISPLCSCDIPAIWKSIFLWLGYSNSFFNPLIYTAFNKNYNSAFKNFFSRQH
# Sequence of Muscarinic acetylcholine receptor M1 (Homo sapiens) (P11229 whole entry, looked up): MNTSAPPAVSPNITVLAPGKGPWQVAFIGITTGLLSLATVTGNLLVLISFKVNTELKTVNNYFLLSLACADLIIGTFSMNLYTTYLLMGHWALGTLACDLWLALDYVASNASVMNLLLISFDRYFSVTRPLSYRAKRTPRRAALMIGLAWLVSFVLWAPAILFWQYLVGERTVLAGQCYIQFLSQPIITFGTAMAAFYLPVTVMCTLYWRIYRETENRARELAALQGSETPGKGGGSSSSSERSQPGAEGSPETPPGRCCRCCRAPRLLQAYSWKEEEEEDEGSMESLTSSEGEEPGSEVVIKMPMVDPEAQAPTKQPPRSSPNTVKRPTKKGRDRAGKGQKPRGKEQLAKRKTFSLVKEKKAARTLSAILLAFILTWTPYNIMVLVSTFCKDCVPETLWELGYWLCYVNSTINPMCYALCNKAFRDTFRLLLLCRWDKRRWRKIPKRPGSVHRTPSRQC
# Sequence of human Adrenergic, Alpha 2c Receptor (Adra2C), ADRA2C (gene 152) (P18825 whole entry, looked up): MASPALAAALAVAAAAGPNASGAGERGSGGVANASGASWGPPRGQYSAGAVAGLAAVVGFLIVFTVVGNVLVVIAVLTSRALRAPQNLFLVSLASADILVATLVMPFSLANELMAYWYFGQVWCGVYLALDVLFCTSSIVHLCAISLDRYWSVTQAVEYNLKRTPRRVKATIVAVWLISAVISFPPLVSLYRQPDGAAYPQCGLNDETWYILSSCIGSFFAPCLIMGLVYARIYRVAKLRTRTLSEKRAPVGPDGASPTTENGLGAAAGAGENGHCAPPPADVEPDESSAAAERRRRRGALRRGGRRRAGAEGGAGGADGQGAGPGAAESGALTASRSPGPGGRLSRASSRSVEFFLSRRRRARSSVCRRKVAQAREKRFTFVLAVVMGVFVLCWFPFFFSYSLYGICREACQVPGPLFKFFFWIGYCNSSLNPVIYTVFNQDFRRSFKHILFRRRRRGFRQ
# Sequence of Type-1 angiotensin II receptor (Homo sapiens) (P30556 whole entry, looked up): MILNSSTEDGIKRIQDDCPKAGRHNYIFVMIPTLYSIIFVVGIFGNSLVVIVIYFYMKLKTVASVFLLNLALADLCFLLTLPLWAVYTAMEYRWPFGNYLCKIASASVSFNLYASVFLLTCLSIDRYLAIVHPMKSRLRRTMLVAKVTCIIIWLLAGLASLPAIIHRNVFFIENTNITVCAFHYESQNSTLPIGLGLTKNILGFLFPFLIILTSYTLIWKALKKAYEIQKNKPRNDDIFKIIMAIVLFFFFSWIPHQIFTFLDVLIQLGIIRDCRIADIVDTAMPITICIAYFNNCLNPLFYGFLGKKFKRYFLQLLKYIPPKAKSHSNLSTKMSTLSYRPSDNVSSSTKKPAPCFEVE
# Sequence of human Dopamine Receptor D4.4 (DRD4.4), DRD4 (gene 1815) (P21917 whole entry, looked up): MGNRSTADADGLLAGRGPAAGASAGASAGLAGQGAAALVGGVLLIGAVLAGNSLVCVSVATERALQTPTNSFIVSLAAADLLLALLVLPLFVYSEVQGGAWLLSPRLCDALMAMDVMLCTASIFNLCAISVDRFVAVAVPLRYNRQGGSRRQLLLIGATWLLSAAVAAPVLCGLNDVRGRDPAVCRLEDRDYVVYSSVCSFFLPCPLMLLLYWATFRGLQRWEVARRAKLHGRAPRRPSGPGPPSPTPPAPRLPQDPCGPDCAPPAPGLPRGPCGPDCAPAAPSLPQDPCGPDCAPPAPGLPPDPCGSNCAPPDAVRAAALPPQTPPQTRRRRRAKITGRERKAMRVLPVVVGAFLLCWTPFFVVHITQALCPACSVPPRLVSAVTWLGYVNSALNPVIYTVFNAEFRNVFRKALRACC
structure (smiles),measurement,setting,value
CCOP(=S)(OCC)Oc1nc(Cl)n(C(C)C)n1,AC50,[1],8.95 µM (active)
N#Cc1c[nH]cc1-c1cccc2c1OC(F)(F)O2,outcome,[2],inactive
same,outcome,[3],inactive
same,outcome,[4],inactive
same,outcome,[5],inactive
O=C1C2CC=CCC2C(=O)N1SC(Cl)(Cl)Cl (stereo not given),outcome,[6],inactive
same,outcome,[7],inactive
same,AC50,[8],4.95 µM (active)
same,AC50,[9],13.4 µM (active)
same,AC50,[10],25 µM (active)
same,AC50,[11],9.65 µM (active)
CCCN(CC)CC1COC2(CCC(C(C)(C)C)CC2)O1 (stereo not given),outcome,[6],inactive
same,AC50,[12],14.3 µM (active)
same,AC50,[8],8 µM (active)
same,AC50,[13],3.99 µM (active)
same,AC50,[4],7.95 µM (active)
same,outcome,[10],inactive
same,AC50,[5],4.97 µM (active)
same,AC50,[14],8.78 µM (active)
COP(=S)(OC)SCn1nnc2ccccc2c1=O,outcome,[6],inactive
same,AC50,[1],9.98 µM (active)
same,outcome,[15],inactive
same,outcome,[3],inactive
same,outcome,[16],inactive
CN/C(=N\[N+](=O)[O-])NCc1cnc(Cl)s1,outcome,[7],inactive
same,outcome,[17],inactive
Nc1cnn(-c2ccccc2)c(=O)c1Cl,AC50,[1],8.18 µM (active)
same,AC50,[15],32.6 µM (active)
CCOc1cc(C(C)(C)C)ccc1C1COC(c2c(F)cccc2F)=N1 (stereo not given),outcome,[1],inactive
COC(=O)N(C(=O)N1CO[C@@]2(C(=O)OC)Cc3cc(Cl)ccc3C2=N1)c1ccc(OC(F)(F)F)cc1,outcome,[8],inactive
same,outcome,[9],inactive
Cc1ccc(N=CN(C)C=Nc2ccc(C)cc2C)c(C)c1,AC50,[8],0.574 µM (active)
Cc1cc(C)nc(Nc2ccccc2)n1,AC50,[15],10.9 µM (active)
CC(C)Nc1nc(Cl)nc(NC(C)C)n1,AC50,[18],6.34 µM (active)
CC1(C)CON(Cc2ccccc2Cl)C1=O,outcome,[19],inactive
Nc1c(Cl)c(F)nc(OCC(=O)O)c1Cl,outcome,[19],inactive
CC(C)Oc1cccc(NC(=O)c2ccccc2C(F)(F)F)c1,outcome,[17],inactive
O=C(O)c1c(Cl)ccc2cc(Cl)cnc12,outcome,[17],inactive
Clc1nc(Cl)nc(Nc2ccccc2Cl)n1,outcome,[16],inactive
CCOP(=O)(OCC)Oc1nc(Cl)c(Cl)cc1Cl,outcome,[16],inactive
